Experimental data published in PubChem BioAssay (NCATS).
“And” between values parts separate entries of the source, which are not always exact repeats. Identical values can stand only once. Results filed as inconclusive are left out. The source made the active and inactive calls. Unless noted, calls come from the whole dose curve.

What follows are compounds tested against Rap guanine nucleotide exchange factor 4 (Homo sapiens) (UniProt Q8WZA2) (assay: Confirmatory qHTS for agonist of cAMP-regulated guanine nucleotide exchange factor 4 (EPAC2) (AID 1645884; active = well fitted curve in the direction sought with a large enough effect; an effect the other way counts as inactive or inconclusive;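 note: nucleotide exchange releases bodipy-GDP from Rap1 and this lowers its fluorescence; nearly all actives have a fitted effect of over 65% in size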; for activation: % is set by controls: 0 for no effect and ±100 for the full control effect)). Details: EPAC2 GEF activity, Rap1B-BODIPY-GDP fluorescence; series mostly up to 154 µM.
Sequence of Rap guanine nucleotide exchange factor 4 (Homo sapiens) (Q8WZA2 whole entry, looked up): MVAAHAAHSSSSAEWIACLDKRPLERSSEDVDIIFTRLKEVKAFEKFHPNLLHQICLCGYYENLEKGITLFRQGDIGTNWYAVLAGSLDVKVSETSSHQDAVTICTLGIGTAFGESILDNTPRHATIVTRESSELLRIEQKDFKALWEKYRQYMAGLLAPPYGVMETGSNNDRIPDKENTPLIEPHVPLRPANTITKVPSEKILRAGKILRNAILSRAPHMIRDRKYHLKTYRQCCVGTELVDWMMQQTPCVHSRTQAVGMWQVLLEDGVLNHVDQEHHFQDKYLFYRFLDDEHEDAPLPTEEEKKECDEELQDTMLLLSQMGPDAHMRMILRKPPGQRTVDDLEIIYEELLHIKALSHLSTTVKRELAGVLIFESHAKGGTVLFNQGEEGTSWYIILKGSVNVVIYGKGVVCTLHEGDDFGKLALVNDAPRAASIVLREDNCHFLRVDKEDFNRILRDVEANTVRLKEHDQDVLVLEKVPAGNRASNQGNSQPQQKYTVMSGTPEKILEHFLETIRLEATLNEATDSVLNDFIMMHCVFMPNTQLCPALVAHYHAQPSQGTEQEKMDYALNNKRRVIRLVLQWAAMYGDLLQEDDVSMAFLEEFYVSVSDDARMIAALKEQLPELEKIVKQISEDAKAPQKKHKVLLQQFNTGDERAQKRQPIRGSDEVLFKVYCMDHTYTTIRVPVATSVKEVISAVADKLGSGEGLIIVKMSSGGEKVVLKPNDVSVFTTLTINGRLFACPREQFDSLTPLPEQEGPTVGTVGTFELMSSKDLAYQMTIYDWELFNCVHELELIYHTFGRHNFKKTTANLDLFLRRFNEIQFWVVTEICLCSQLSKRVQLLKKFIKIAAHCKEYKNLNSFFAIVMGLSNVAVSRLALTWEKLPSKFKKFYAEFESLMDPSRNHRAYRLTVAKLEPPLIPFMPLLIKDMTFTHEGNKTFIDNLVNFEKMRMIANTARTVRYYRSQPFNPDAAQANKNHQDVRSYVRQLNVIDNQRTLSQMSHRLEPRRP
Potency is the fitted concentration of half-maximal effect.

SMILES	Potency	activation
Cc1ccc(O)c(N=Nc2ccccc2)n1	inactive	
c1ccc(CCNc2nc(-c3ccccc3)cs2)cc1	inactive	
N#C/C(=C\c1ccc(O)c(O)c1)C(=O)c1ccc(O)c(O)c1		1.63% [at 17.1 µM, percent relative to cAMP agonist control] (inactive)
O=C1O/C(=C/Br)CCC1c1cccc2ccccc12 (stereo not drawn)	inactive	
CC(=O)[C@]1(O)Cc2c(O)c3c(c(O)c2[C@@H](O[C@H]2C[C@H](N)[C@H](O)[C@H](C)O2)C1)C(=O)c1c(O)cccc1C3=O	79.3 µM (active)	
CCOC(=O)C1=C(C)NC(C)=C(C(=O)OCC)C1c1c(F)c(F)c(F)c(F)c1F	inactive	
C#CCN1C(C)=C(C(=O)OC)C(c2cccc([N+](=O)[O-])c2)C(C(=O)OCC)=C1C (stereo not drawn)	inactive	
O=C(O)c1cc([N+](=O)[O-])ccc1NCCCc1ccccc1	inactive	
O=C1C(SCCO)=C(SCCO)C(=O)c2ccccc21	inactive	
Oc1cc2c(cc1O)CN(C(=S)NCCc1ccc(Cl)cc1)CCC2	inactive	

These compounds were tested against Rap guanine nucleotide exchange factor 4 (Homo sapiens) (UniProt Q8WZA2) (assay: Confirmatory qHTS for antagonist of cAMP-regulated guanine nucleotide exchange factor 4 (EPAC2) (AID 1645885; active = well fitted curve in the direction sought with a large enough effect; an effect the other way counts as inactive or inconclusive; note: nearly all actives have a fitted effect of over 25% in size; for activity change, negative = inhibition: % is set by controls: 0 for no effect and ±100 for the full control effect)). Details: EPAC2 Rap1B-BODIPY-GDP exchange fluorescence, biochemical; series mostly up to 114 µM.

SMILES	Potency	activity change, negative = inhibition
c1ccc(CCNc2nc(-c3ccccc3)cs2)cc1	inactive	
N#C/C(=C\c1ccc(O)c(O)c1)C(=O)c1ccc(O)c(O)c1		16.6% [at 12.7 µM] (inactive)
O=C1O/C(=C/Br)CCC1c1cccc2ccccc12 (stereo not drawn)	49.4 µM (active)	
CC(=O)[C@]1(O)Cc2c(O)c3c(c(O)c2[C@@H](O[C@H]2C[C@H](N)[C@H](O)[C@H](C)O2)C1)C(=O)c1c(O)cccc1C3=O	inactive	
CCOC(=O)C1=C(C)NC(C)=C(C(=O)OCC)C1c1c(F)c(F)c(F)c(F)c1F	44.1 µM (active)	
C#CCN1C(C)=C(C(=O)OC)C(c2cccc([N+](=O)[O-])c2)C(C(=O)OCC)=C1C (stereo not drawn)	6.98 µM (active)	
O=C1C(SCCO)=C(SCCO)C(=O)c2ccccc21	inactive	

The compounds below were run against Catechol O-methyltransferase (Homo sapiens) (UniProt P21964) (assay: Confirmatory Screen for Target Class Profiling of Small Molecule Inhibitors of Methyltransferases (AID 1745852; for activity change, negative = inhibition: % is set by controls: 0 for no effect and ±100 for the full control effect)). Details: MTase-Glo luminescence, SAH detection, recombinant enzyme; measured here: COMT max response; stronger effect = lower value.
Sequence of Catechol O-methyltransferase (Homo sapiens) (P21964 whole entry, looked up): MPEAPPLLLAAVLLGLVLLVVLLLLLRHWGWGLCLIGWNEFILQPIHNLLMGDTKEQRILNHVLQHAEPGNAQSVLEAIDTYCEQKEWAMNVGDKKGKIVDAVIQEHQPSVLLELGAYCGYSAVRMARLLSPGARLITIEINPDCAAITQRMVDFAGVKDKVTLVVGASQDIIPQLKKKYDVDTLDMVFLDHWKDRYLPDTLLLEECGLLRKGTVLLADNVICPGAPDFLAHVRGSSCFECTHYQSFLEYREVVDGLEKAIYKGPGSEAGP

SMILES	activity
O=C(O)CC[C@@H](C(=O)O)N1C(=O)c2ccccc2C1=O	-23.9%
COc1ccccc1CNCCCCCCNCCCCCCCCNCCCCCCNCc1ccccc1OC	5.14%
O=C1NCc2c1c1c3ccccc3[nH]c1c1[nH]c3ccccc3c21	-23.6%
Fc1ccc(C(OCCCc2cnc[nH]2)c2ccc(F)cc2)cc1	0.59%
COC1=C(OC)C(=O)c2ccccc2C1=O	-44.1%
Oc1ccc(C2CNCc3sccc32)cc1O (stereo not drawn)	133%
COc1cc(OC)c(/C=C2/C(=O)Nc3ccccc32)c(OC)c1	-23%
CN1CCc2cccc3c2C1Cc1ccc(O)c(O)c1-3 (stereo not drawn)	5.12%
N.N.N.N.N.N.N.N.N.N.N.N.N.N.O.O.[Ru+4].[Ru+5].[Ru+5]	-14.7%
COc1ccc(NC(=O)/C=C/c2ccc(Cl)cc2)cc1	-21.5%
Oc1ccccc1O	160%
O=[N+]([O-])c1ccc(CNc2nc(NCc3cccc(C(F)(F)F)c3)nc3nc[nH]c23)cc1	-6.92% and 9.66%
NO	3.62%
OCC1O[C@H]([S-])[C@H](O)[C@@H](O)[C@@H]1O.[Au+] (stereo partly drawn)	-38.3%
COc1ccc(Br)cc1S(=O)(=O)NC(=O)/C=C/c1ccccc1Cc1ccc2ccccc2c1	3.65%
CC(C)(C)c1ccc(S(=O)(=O)/C=C/C#N)cc1	0.864%
O=C(O)CNC(=O)C(CS)Cc1ccccc1 (stereo not drawn)	9.44%
COc1ccc(/C=C2\COc3ccc(C)cc3C2=O)cc1O	3.43%
O=C1C(SCCO)=C(SCCO)C(=O)c2ccccc21	-43.3%
O=C(c1cc(O)c(O)c([N+](=O)[O-])c1)c1ccccc1F	-103%
CC(C)(C=O)Cc1cc(C(C)(C)C)c(O)c(C(C)(C)C)c1	2.63%
Oc1cc2c(cc1O)CN(C(=S)NCCc1ccc(Cl)cc1)CCC2	160%
O=Nc1ccc2oc(=O)ccc2c1	0.573%

Each compound was assayed against Guanidinoacetate N-methyltransferase (Homo sapiens) (UniProt Q14353) in the same assay as above. Details: MTase-Glo luminescence, SAH detection, recombinant enzyme; activity change, negative = inhibition: at 57.3 µM (top of the series).

SMILES	activity change, negative = inhibition	Potency
O=C(O)CC[C@@H](C(=O)O)N1C(=O)c2ccccc2C1=O	-2.85%	
COc1ccccc1CNCCCCCCNCCCCCCCCNCCCCCCNCc1ccccc1OC		0.153 µM (active)
O=C1NCc2c1c1c3ccccc3[nH]c1c1[nH]c3ccccc3c21		17.2 µM (active)
Fc1ccc(C(OCCCc2cnc[nH]2)c2ccc(F)cc2)cc1	7.35%	
COC1=C(OC)C(=O)c2ccccc2C1=O		19.3 µM (active)
Oc1ccc(C2CNCc3sccc32)cc1O (stereo not drawn)	1.13%	
COc1cc(OC)c(/C=C2/C(=O)Nc3ccccc32)c(OC)c1		27.3 µM (active)
CN1CCc2cccc3c2C1Cc1ccc(O)c(O)c1-3 (stereo not drawn)	3.98%	
N.N.N.N.N.N.N.N.N.N.N.N.N.N.O.O.[Ru+4].[Ru+5].[Ru+5]		30.6 µM (active)
COc1ccc(NC(=O)/C=C/c2ccc(Cl)cc2)cc1		24.3 µM (active)
Oc1ccccc1O	-2.32%	
O=[N+]([O-])c1ccc(CNc2nc(NCc3cccc(C(F)(F)F)c3)nc3nc[nH]c23)cc1	-3.71% and 5.72%	
NO	-5.54%	
OCC1O[C@H]([S-])[C@H](O)[C@@H](O)[C@@H]1O.[Au+] (stereo partly drawn)		4.85 µM (active)
COc1ccc(Br)cc1S(=O)(=O)NC(=O)/C=C/c1ccccc1Cc1ccc2ccccc2c1	-3.05%	
CC(C)(C)c1ccc(S(=O)(=O)/C=C/C#N)cc1	-1.56%	
O=C(O)CNC(=O)C(CS)Cc1ccccc1 (stereo not drawn)	4.59%	
COc1ccc(/C=C2\COc3ccc(C)cc3C2=O)cc1O	-4.7%	
O=C1C(SCCO)=C(SCCO)C(=O)c2ccccc21		4.85 µM (active)
O=C(c1cc(O)c(O)c([N+](=O)[O-])c1)c1ccccc1F	-5.06%	
CC(C)(C=O)Cc1cc(C(C)(C)C)c(O)c(C(C)(C)C)c1	1.77%	
Oc1cc2c(cc1O)CN(C(=S)NCCc1ccc(Cl)cc1)CCC2	2.52%	
O=Nc1ccc2oc(=O)ccc2c1	3.53%	
